Source: PubChem
USP7 inh: inhibitors of human USP7 deubiquitinase; purified USP7, Ub-rhodamine cleavage fluorescence; AID 1645854; hit rate 0.3% among 47,000; inhibition, % at 20 µM
UCHL1 block: blocks human UCHL1 ubiquitin-rhodamine cleavage | P09936 | purified UCHL1, Ub-rhodamine cleavage fluorescence | inhibition, % at 20 µM | hit rate 0.2% among 47,000
OTUD3 inh: blocks human OTUD3 ubiquitin-rhodamine cleavage; purified OTUD3, Ub-rhodamine fluorescence, 2 h; inhibition, % at 25 µM; hit rate 0.7% among 47,000; AID 1645858
Each line names hits and unclear results; the compound was inactive in the other large screens. Hits are enriched below; roughly 0.83% of the tested compounds scored in any of these assays. No stated cut-off is given here; in the data, active means inhibition above about 30%; inactive means the rest.

Cc1ccc(-c2csc3ncn(CC(=O)NC4CCSc5c(F)cccc54)c(=O)c23)cc1 (stereo not drawn)	none
Cc1ccc(CNC(=O)c2nn(C)c3c2CCc2sccc2-3)cc1	none
O=C(CCCCn1c(=O)c2ccccc2n(CC(=O)NCCC2=CCCCC2)c1=O)NCc1ccc2c(c1)OCO2	none
CCN1CCN(c2nc(NCc3ccco3)c3ccccc3n2)CC1	none
COc1ccccc1CNC(=O)c1ccccc1-c1ccccc1	none
Cn1c2ccccc2c(=O)c2c(=O)n(-c3ccccc3)c(-c3ccc(Cl)cc3)nc21	none
COc1ccc(NS(=O)(=O)c2cc(NC(=O)C3CC3)ccc2N2CCCCC2)cc1	none
O=C(Cn1c(=O)n(-c2ccccc2)c(=O)c2ccc(C(=O)NCc3ccc4c(c3)OCO4)cc21)NCCC1=CCCCC1	OTUD3 inh 58
Cc1ccn(-c2ccc(NC(=O)c3ccccc3Sc3ccccc3C#N)cc2)n1	none
O=C(c1ccc(F)cc1Cl)N(c1ccccn1)C1CCCCC1	none
O=C(Nc1ccccc1)Nc1nccn(-c2ccc3c(c2)CCC3)c1=O	none
O=c1[nH]c(C2CCN(S(=O)(=O)c3ccc(S(=O)(=O)N4CCOCC4)cc3)CC2)nc2c1nnn2Cc1ccc(F)cc1	USP7 inh 30.3, UCHL1 block 31.2
CN(C)c1nccnc1C1CN(C(=O)c2ccc3c(c2)OCO3)CCO1 (stereo not drawn)	none
Cc1ccc2nc(CNc3ccc(F)cc3C)cc(=O)n2c1	UCHL1 block 32, OTUD3 inh 42
O=[N+]([O-])c1ccc(N2CCN(CC(O)c3ccc4c(c3)CCN4)CC2)cc1 (stereo not drawn)	none
CCOC(=O)N1CCC(NC(=O)c2cn(-c3cccc(F)c3)nn2)CC1	none
Cc1noc(C)c1CN1CC[C@H]2O[C@H](C(=O)NCc3ccco3)CC[C@H]21	OTUD3 inh 33
CCOc1ccc2nc(-n3nc(C)c4c3NC(=O)CC4c3cc(F)ccc3F)sc2c1 (stereo not drawn)	none
COc1cccc(Cn2nc3n(CC(C)C)c(=O)c4ccc(C(=O)NCC(C)C)cc4n3c2=O)c1	OTUD3 inh 36.4
COc1cc(NC(=O)Cc2cn3ccccc3n2)cc(OC)c1	none
O=C(COc1ccc2ccc(=O)oc2c1)c1ccc2c(c1)OCCO2	none
Cc1ccc(Cn2nc(C)cc2C(=O)Nc2cccc(C(F)(F)F)c2)cc1	none
O=C(NC1(O)C(=O)c2ccccc2C1=O)c1cccc2c1-c1ccccc1C2=O	none
CC1CC(=O)c2c(cc3c(-c4c(O)cc(O)c5c(O)c6c(cc45)OC(C)CC6=O)c(O)cc(O)c3c2O)O1 (stereo not drawn)	USP7 inh 74.2, UCHL1 block 83.4, OTUD3 inh 78.5
O=C(/C=C/C=C/C=C/C1CCCCC1)NC1=C[C@@](O)(/C=C/C=C/C=C/C(=O)NC2=C(O)CCC2=O)[C@@H]2O[C@@H]2C1=O	USP7 inh 45, UCHL1 block 47, OTUD3 inh 73
CC1=C(c2ccc(F)cc2)S(=O)(=O)NC1=NCC(=O)Nc1ccc(F)cc1	none
Cc1cc(C)cc(-n2ccnc2SCC(=O)NCc2ccc3c(c2)OCO3)c1	none
O=C(/C=C/c1ccc(F)cc1)Nc1ccc2c(c1)OCCO2	none
Cc1cc(C(F)(F)F)n(-c2ccc(NC(=O)Nc3cccc(C(F)(F)F)c3)cc2)n1	OTUD3 inh 31
Nc1ccc(F)c(NS(=O)(=O)c2ccccc2)c1	UCHL1 block 31, OTUD3 inh 55
C=C(C)[C@@H]1CC[C@]2(C)[C@H](CC[C@@H]3[C@@H](C(C)(O)CCC=C(C)C)CC[C@]32C)[C@@]1(C)CCC(=O)O (stereo partly drawn)	USP7 inh 85.2, UCHL1 block 44.5, OTUD3 inh 87.5
Cc1cc(-c2ncc(C)s2)nc(CC2CCN(C)CC2)n1	none
O=c1[nH]c(C2CCN(S(=O)(=O)c3ccc(S(=O)(=O)N4CCOCC4)cc3)CC2)nc2c1nnn2Cc1cccc(F)c1	none
O=C(c1ccc(Cl)cc1)N(c1ccccn1)C1CCCCC1	USP7 inh 51.6, OTUD3 inh 43.7
COc1ccc(CCn2c(-c3ccc(C)cc3)nc3c(c(=O)c4ccccc4n3C)c2=O)cc1	none
COc1cccc(C(CC(=O)Nc2ccc3c(c2)OCCO3)n2cccc2)c1 (stereo not drawn)	UCHL1 block 32
O=C(Nc1ccc2c(c1)OCO2)N1CCN(Cc2ccc3nccnc3c2)CC1	none
Cc1cc(NC(=O)Cn2c(=O)n(Cc3ccco3)c(=O)c3ccc(C(=O)NCCc4ccccc4)cc32)n[nH]1	OTUD3 inh 77
COc1ccc(NC(=O)c2nnc(C(=O)NCCN3CCCCCC3)s2)cc1	OTUD3 inh 34
O=C(c1cc2c(s1)-c1ccccc1S(=O)(=O)C2)N1CCN(c2ccccc2F)CC1	none
COCc1cc(C)nc2sc3c(c12)NC(c1ccc(NC(C)=O)cc1)N(Cc1ccccc1)C3=O (stereo not drawn)	none
O=C(c1cccc([N+](=O)[O-])c1)N(c1ccccn1)c1ccccn1	none
COc1ccc(CNC(=O)C2=CCN(Cc3ccccc3)CC2)cc1	none
NC(=O)c1ccccc1NCc1cc(=O)n2cc(Cl)ccc2n1	none
CC(C)Cc1cc(-c2nnc3sc(-c4ccco4)nn23)n[nH]1	OTUD3 inh 41.0
CCc1ccc2nc(NC(=O)C34CCC(=O)N3CCS4)sc2c1 (stereo not drawn)	none
Cc1ccc(Nc2nc(NCc3ccco3)c3ccccc3n2)cc1	OTUD3 inh 35.4
CC1CCN(c2nnc(-c3nc(C4CC4)no3)c3ccccc23)CC1	OTUD3 inh 31
COc1ccc(OC)c(C2=NO[C@]3(C(=O)Nc4ccccc43)[C@H]2C(=O)c2ccc(OC)c(OC)c2)c1	UCHL1 block 84.6
Cc1ccc(S(=O)(=O)N(C)C)cc1NC(=O)Cc1ccc(Cl)c(Cl)c1	none
c1cncc(-c2nnc(-c3cc4ccccc4o3)o2)c1	none
O=C(NC1CCN(Cc2ccccc2)CC1)c1cn(-c2ccc(F)cc2)nn1	none
O=C(Nc1cccc([N+](=O)[O-])c1)Nc1ccc2snnc2c1	USP7 inh 83.7, UCHL1 block 68.2
COc1ccccc1CNC(=O)c1ccccc1OCc1ccccc1Cl	OTUD3 inh 30.4
COc1cccc(C(=O)Cn2nc3n(CCC(C)C)c(=O)c4sccc4n3c2=O)c1	none
Cc1cc(C)nc(NCCC(=O)N2CCC3(CC=CCOC3)CC2)n1	none
CCCCNC(=O)CCCn1c(=O)c2ccccc2n(CC(=O)NCCC2=CCCCC2)c1=O	none
COc1cccc2c1C(=O)c1ccc3c(c1C2=O)C(=O)C[C@@H](C)C3	none
CC(OC(=O)c1c2c(nc3ccccc13)CCCC2)C(=O)Nc1ccc(N(C)C)cc1 (stereo not drawn)	none
O=C(Nc1ccccc1F)c1cncc(NS(=O)(=O)c2ccccc2)c1	none
CC(=O)N1CCc2cc(S(=O)(=O)NC(Cc3ccccc3)C(=O)Nc3cccc(Cl)c3C)ccc21 (stereo not drawn)	OTUD3 inh 37.9
COc1ccccc1NC(=O)N(CCc1ccccc1)Cc1cc2cc3c(cc2[nH]c1=O)OCCO3	none
O=C(/C=C/c1ccco1)c1cccc([N+](=O)[O-])c1	OTUD3 inh 47.2 (no result: USP7 inh)
Cc1nnc(C(=O)Nc2cccc(C(=O)NCCN3CCCCCC3)c2)s1	none
